Shown are actives, neighbours in structure and some others; about 2.3% of the full set was active somewhere.
Mcl1-Bid inh: Mcl-1/Bid binding inhibitors, primary screen, biochemical, TR-FRET, 1536-well. Induced myeloid leukemia cell differentiation protein Mcl-1 (Homo sapiens), Q07820. TR-FRET Mcl-1/Bid-Dy647 peptide binding. inhibition, % at 21.7 µM. hit rate 0.97% among 220,000. AID 1021, 2008;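 active means compounds that cut the binding signal by more than half at the single screening dose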;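 further: His-tagged Mcl-1 with europium anti-His antibody binding Bid BH3 peptide; 0% = Mcl-1 plus peptide wells and 100% = peptide-only wells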
Mcl1-Noxa inh: Mcl-1/Noxa binding inhibitors, primary screen, biochemical, TR-FRET, 1536-well. TR-FRET Mcl-1/Noxa peptide binding, 2 h. inhibition, % at 21.7 µM. hit rate 1.5% among 220,000. Induced myeloid leukemia cell differentiation protein Mcl-1 (Homo sapiens), Q07820;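 active means compounds that cut the protein-peptide binding signal by more than 50% relative to plate controls in a single-dose test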;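 further: His-tagged Mcl-1 with rhodamine Noxa BH3 peptide and terbium anti-His antibody; 0% = Mcl-1 plus Noxa peptide wells and 100% = peptide-only wells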
Bcl-xL primary: inhibitors of human Bcl-xL, primary screen, biochemical, fluorescence polarization, HTS; GST-Bcl-xL / FITC-Bim BH3 peptide fluorescence polarization; inhibition, % at 10.9 µM; hit rate 0.7% among 320,000; AID 2129, 2009;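 active means inhibition above the mean of all tested compounds plus 3 SD, cutoff set per campaign, cut at about 30% in these data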;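 further: 0% = DMSO wells and 100% = unlabeled Bim-BH3 peptide competitor; inhibitors lower millipolarization by displacing the labeled peptide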
Target sequence (Q07817 whole entry, looked up): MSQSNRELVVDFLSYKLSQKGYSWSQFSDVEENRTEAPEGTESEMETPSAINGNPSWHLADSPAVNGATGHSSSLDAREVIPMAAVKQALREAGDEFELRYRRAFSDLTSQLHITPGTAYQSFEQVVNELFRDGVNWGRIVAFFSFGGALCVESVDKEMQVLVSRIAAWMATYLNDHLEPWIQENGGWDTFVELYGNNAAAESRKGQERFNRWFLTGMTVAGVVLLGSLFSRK
MCL1-BIM inh: inhibitors of MCL1 binding to BIM-BH3, primary screen, biochemical, fluorescence polarization. hit rate 0.68% among 320,000. inhibition, % at 10.9 µM. AID 2057, 2009. GST-MCL1 / FITC-Bim-BH3 fluorescence polarization. Induced myeloid leukemia cell differentiation protein Mcl-1 (Homo sapiens), Q07820;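 active means inhibition above the mean inhibition of all tested compounds plus 3 SD, set per campaign, cut at about 40% in these data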;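 further: 0% = DMSO wells and 100% = unlabeled Bim-BH3 peptide control; higher means more loss of mP so more displacement of Bim peptide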
GLD-1 RNA inh: GLD-1/TGE RNA complex disruptors, primary screen, biochemical, fluorescence polarization. inhibition, % at 5.96 µM. hit rate 0.44% among 320,000. AID 2280, 2010. Female germline-specific tumor suppressor gld-1 (Caenorhabditis elegans), Q17339. purified GLD-1 + fluorescein TGE RNA;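 active means percent inhibition above a per-plate cutoff, the plate mean of test compounds plus 3 SD, cut at about 30% in these data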;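 further: 0% = DMSO wells with GLD-1 and probe and 100% = wells lacking GLD-1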
Target sequence (Q17339 whole entry, looked up): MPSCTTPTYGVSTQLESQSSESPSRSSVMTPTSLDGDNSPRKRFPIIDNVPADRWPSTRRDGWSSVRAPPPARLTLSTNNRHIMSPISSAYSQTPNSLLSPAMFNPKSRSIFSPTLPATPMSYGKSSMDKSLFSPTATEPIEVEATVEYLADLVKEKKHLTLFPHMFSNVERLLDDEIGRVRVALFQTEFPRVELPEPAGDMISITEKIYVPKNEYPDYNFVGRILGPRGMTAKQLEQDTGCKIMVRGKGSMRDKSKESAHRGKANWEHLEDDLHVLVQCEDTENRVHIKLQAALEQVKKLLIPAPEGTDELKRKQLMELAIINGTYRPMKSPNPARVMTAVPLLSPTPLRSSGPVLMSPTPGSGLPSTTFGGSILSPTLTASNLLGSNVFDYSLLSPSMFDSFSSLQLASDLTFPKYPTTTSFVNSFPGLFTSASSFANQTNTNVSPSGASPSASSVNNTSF
Bim-Mcl-1: inhibitors of Bim peptide binding to Mcl-1, primary screen, biochemical, bead-based flow cytometry, multiplex; Bim peptide-Mcl-1 binding; inhibition, % at 10 µM; hit rate 0.1% among 190,000; Induced myeloid leukemia cell differentiation protein Mcl-1 (Homo sapiens), Q07820; in the data active means inhibition above about 40%;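 further: 0% = no compound tracer wells and 100% = peptide blocker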
* hit, by the source's call; . = no result given.

SMILES	Mcl1-Bid inh	Mcl1-Noxa inh	Bcl-xL primary	MCL1-BIM inh	GLD-1 RNA inh	Bim-Mcl-1
COC(=O)c1ccc(CSc2ncnc3sc(C)c(C)c23)o1	58.7*	13.7	11.5	20.1	8.3	-2.0
COc1cc(/C=C2\SC(=O)N(Cc3ccc(F)cc3)C2=O)cc([N+](=O)[O-])c1O	21.9	97.3*	.	.	.	3.0
O=C(/C=C/c1ccco1)NC(=S)Nc1cccc(-c2nc3ccccc3o2)c1	64.6*	.	-1.7	-2.5	3.2	0.0
O=C(Nc1nnc(-c2ccccc2Cl)o1)c1cc2cc([N+](=O)[O-])ccc2s1	35.4	55.1*	.	.	.	-2.0
CC1(C)Cc2cccc(OCC(=O)OCC(=O)Nc3cccc(S(N)(=O)=O)c3)c2O1	92.6*	-0.7	-10.8	1.9	6.6	.
Oc1ccc(C=NCC2COc3ccccc3O2)cc1 (configuration not stated)	-8.9	14.2	-1.1	3.5	4.5	80.0*
O=C(Nc1cc(Cl)ccc1Cl)c1noc2c1CCCC2	-53.0	14.1	3.0	4.1	3.2	.
CC(=O)Nc1ccc(C(=O)NC(CC(=O)O)c2ccc(Cl)cc2)cc1 (configuration not stated)	10.4	-2.7	0.8	-3.7	3.2	0.0
CC(=O)Nc1ccc2[nH]c3ccccc3c2c1	-27.5	-18.1	5.3	3.1	-5.3	-1.0
Cc1cc(C)nc(NS(=O)(=O)c2ccc(NC(=O)c3cc4c(=O)n5cccc(C)c5nc4n3C)cc2)n1	.	.	30.2*	31.4	5.1	.
CC(C)(C)c1ccc(OCCOc2ccc(C(C)(C)C)cc2NC=O)c(NC=O)c1	-1.2	-22.8	2.8	3.9	11.0	.
CCn1cc(C(=O)Nc2ccc(-n3cnnn3)c(OC)c2)c(=O)c2ccc(C)nc21	48.5	58.0*	.	.	.	2.0
Cc1cc(NC(=O)CN2CCN(C)CC2)no1	31.5	16.8	-0.1	-3.1	3.2	1.0
COc1cc(CNc2ccc(O)cc2)cc(Br)c1OCc1ccccc1F	95.4*	29.1	22.5	20.8	18.4	-3.0
CN(C)C(=O)CSc1nnc([C@H](Cc2ccccc2)NC(=O)OC(C)(C)C)o1	-12.0	-4.3	11.6	7.4	9.6	.
O=C(CN1C(=O)/C(=C\c2cccc(F)c2)Oc2ccccc21)N1CCN(c2ccccn2)CC1	53.6*	-11.6	2.2	7.1	2.4	-3.0
CCOC(=O)c1c(N)sc(=S)c2c1CCC2	53.6*	56.6*	36.5*	46.2*	22.6	0.0
N#Cc1c2ccc(O)cc2n2ccccc12	-12.3	42.8	44.6*	44.2*	12.9	11.0
COc1ccc(C2C(C#N)=C(C)NC3=C2S(=O)(=O)c2ccccc23)cc1 (configuration not stated)	-3.3	6.5	4.8	5.1	5.3	48.0*
COC(=O)CCCC1=CC2=C(c3ccccc3)C(=O)C(C)(OC(=O)C3CCCC3)C(=O)C2=CN1C1CC1 (configuration not stated)	-90.2	0.6	20.0	17.4	14.1	.
COc1cc(/C=C/C(=O)OCC(=O)N2CCCC2)ccc1OCC#N	.	.	0.1	-17.3	0.4	.
CCOc1cccc(C2c3c(oc4ccccc4c3=O)C(=O)N2c2ccccn2)c1 (configuration not stated)	6.2	-4.4	2.8	4.3	4.2	-1.0
Cc1cc(C)c(S(=O)(=O)/N=C2/C=C(SCC(=O)O)C(=O)c3ccccc32)cc1C	28.5	86.6*	.	.	.	2.0
Cc1ccc(OCC(=O)NNc2c3ccccc3nc3ccccc23)cc1	62.2*	50.6*	5.3	2.7	2.0	1.0
Cc1nc(-n2nnc3ccccc32)c2c3c(sc2n1)CCCC3	0.2	20.3	0.1	3.7	2.4	1.0
SMILES	Mcl1-Bid inh	Mcl1-Noxa inh	Bcl-xL primary	MCL1-BIM inh	GLD-1 RNA inh	Bim-Mcl-1
Cn1ncc(N=Cc2c(O)ccc3ccccc23)c1C(=O)Nc1cccc(Cl)c1	54.7*	44.1	31.1*	45.8*	10.1	2.0
COc1ccc(C(O)(CC(C)C)C(CN2CCOCC2)c2ccccc2)cc1 (configuration not stated)	.	.	47.0*	0.1	3.6	.
O=C(/C=C/c1ccc(Cl)cc1)Nc1cc(S(=O)(=O)N2CCOCC2)ccc1N1CCOCC1	.	.	.	.	2.4	.
COc1ccc(NS(=O)(=O)c2ccc(O)c(NC(=O)c3cc4c(C)nn(-c5ccc(F)cc5)c4s3)c2)cc1	6.6	65.3*	7.3	-1.9	5.2	2.0
CN(C)S(=O)(=O)c1cccc(COc2ccccc2C(=O)Nc2ccccc2)c1	.	.	-3.3	-7.8	-2.2	.
CCOc1cc(C2c3c(oc4ccccc4c3=O)C(=O)N2c2nccs2)ccc1O (configuration not stated)	55.7*	-30.6	-0.7	3.8	-0.9	.
CC1(C)CC(=O)C(C=NCCN2CCN(CCc3ccccc3)CC2)=C(O)C1	-8.1	14.1	-10.4	-14.8	-2.4	51.0*
CC(Sc1ccc2nnc(-c3ccc(F)cc3)n2n1)C(=O)O (configuration not stated)	-26.3	9.9	-0.1	-4.6	3.3	-5.0
C/C(N)=C(/C#N)C(=O)CSc1cc(Cl)ccc1Cl	-2.5	9.6	-3.7	-0.7	-1.7	-5.0
CC(C)CNC(=O)C(=O)NCC1OCCCN1S(=O)(=O)c1ccc2c(c1)OCCO2 (configuration not stated)	.	.	4.4	2.1	-0.3	.
Cc1ccc(-c2nc3ccc(Cl)cc3c(=O)n2O)cc1	.	.	-2.1	-3.1	-8.9	.
COC(=O)[C@@H]1C[C@@H](c2ccccc2)[C@H](C)C1(C)C	.	.	1.7	2.7	-1.1	.
CCOC(=O)c1c(NC(=O)CSc2nnc(C)s2)sc2c1CCN(C)C2	18.5	68.4*	-13.8	-27.2	-114.8	0.0
O=C(OCc1nnc(-c2cccs2)o1)C1=NN(c2ccccc2)C(=O)CC1	.	.	-1.1	-4.8	5.2	.
CCC(=O)c1ccc(OCC(=O)OCC(=O)NC2CCCCCCC2)cc1	.	.	-0.8	6.5	1.1	.
O=C(Nc1ccccc1C(=O)N1CCCCCC1)c1cccc([N+](=O)[O-])c1	.	.	-2.6	-2.5	3.9	.
COC(=O)c1c(NC(=O)COC(=O)c2ccc(NC(=O)CC#N)cc2)sc2c1CCCCC2	18.5	67.1*	-12.3	-18.1	-9.7	0.0
O=C(O/N=C/c1ccc(Br)cc1)c1ccc(F)cc1	.	.	2.3	6.0	5.0	.

High-throughput results deposited in PubChem by several laboratories.
